# In the library only some 3.4% were active in any assay of this set; here they are far more common.
# GPR151 ag: human GPR151 activation. AID 1508602. 650,000 compounds, 1% hits. activation, % at 11.2 µM. Q8TDV0. PathHunter beta-arrestin GPR151 cells, luminescence; in the data active = activation above about 4.9%;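 note: 0% = median of compound wells and 100% = cells with positive control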
# MITF primary: inhibitors of human MITF; 650,000 compounds, 0.91% hits; inhibition, % at 2.6 µM; AlphaScreen MITF homodimerization, bead proximity signal; in the data active = inhibition above about 50%;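 note: 0% = vehicle wells with protein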
# FBW7 act: human FBW7 E3 ligase activation, primary screen. AlphaScreen FBW7–phospho-cyclin E peptide binding, activator screen. normalized activity (activation), % at 26.1 µM. 650,000 compounds, 0.13% hits; in the data active = normalized activity above about 1.9%;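 note: purified mutant Fbw7 with reduced substrate affinity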
# TEAD-YAP inh: TEAD-YAP interaction inhibition; HEK-TIYL cells, TEAD-Gal4/YAP UAS-luciferase luminescence; inhibition, % at 9.12 µM; 640,000 compounds, 1.4% hits; AID 1259422; in the data active = inhibition above about 32%;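 note: 0% = median of test compound wells and 100% = reference inhibitor wells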
# GPR151 conf act: human GPR151 activation, confirmation screen; shares compounds with GPR151 ag; GPR151 PathHunter beta-arrestin cells, luminescence, 90 min; % of EA-reagent control over plate median; activation, % at 11.2 µM; 6,700 tested, under 10 active; AID 1508609;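 active = mean percent activation across replicates above the confirmation screen cutoff of 4.91%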
# GPR119 counter: GPR119 activation, counter-screen for GPR151 activators; shares compounds with GPR151 ag; GPR119 PathHunter beta-arrestin cells, luminescence, 90 min; 0 = compound-well median, 100 = enzyme-acceptor control; activation, % at 11.2 µM; 6,700 compounds, 0.3% hits; AID 1508611;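 active = mean percent activation in the counterscreen above 29.09%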;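 note: counterscreen on off-target GPR119 to flag nonselective hits from the GPR151 activator screen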
# Target sequence (Q8TDV5 whole entry, looked up): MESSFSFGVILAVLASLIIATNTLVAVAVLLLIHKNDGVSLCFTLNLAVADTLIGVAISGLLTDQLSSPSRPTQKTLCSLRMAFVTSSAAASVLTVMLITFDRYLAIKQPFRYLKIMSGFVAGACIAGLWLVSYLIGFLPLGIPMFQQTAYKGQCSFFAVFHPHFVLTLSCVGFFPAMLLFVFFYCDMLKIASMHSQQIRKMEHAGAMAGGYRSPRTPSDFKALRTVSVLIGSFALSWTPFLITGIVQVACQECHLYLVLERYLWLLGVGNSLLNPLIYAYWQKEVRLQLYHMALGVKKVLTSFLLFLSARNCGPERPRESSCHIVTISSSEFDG
# Active calls of the source: *; · = no result given.
SMILES,GPR151 ag,MITF primary,FBW7 act,TEAD-YAP inh,GPR151 conf act,GPR119 counter
N#CCCn1cc(C=O)c(-c2ccc(-c3ccccc3)cc2)n1,5.5*,0.5,-0.1,-11.9,-0.1,-6.2
CC(=O)Nc1nnc(SCC(=O)N2CCN(c3ccccc3)CC2)s1,-0.6,-13.0,0.0,6.2,·,·
O=C(c1ccco1)N1CCC(c2nc3c(nnn3Cc3ccccc3Cl)c(=O)[nH]2)CC1,5.7*,5.0,0.7,8.5,1.3,13.1
COc1ccccc1CNC(=O)COc1cccc2ccccc12,5.6*,23.1,0.1,-14.0,0.8,3.1
CCCCNC(=S)NNC(=O)C(=O)NNC(=S)NCCCC,6.4*,23.9,-0.1,4.7,0.0,5.1
Cc1ccc(CNCc2ccco2)cc1,7.0*,23.7,-0.4,-0.1,0.9,8.2
Cc1ccc(-n2cc(-c3ccccc3)c3c(NCc4ccccc4)ncnc32)cc1,0.1,-2.0,0.3,11.6,·,·
COc1cc(CN2CCc3nnc(CCc4ccccc4)n3CC2)cc(OC)c1OC,7.1*,5.4,0.1,17.7,0.2,8.2
O=C1/C(=c2\sc3nc4ccccc4n3c2=O)c2ccccc2N1Cc1ccccc1,7.2*,-0.3,0.0,-9.5,0.5,-11.9
Cc1cc(C)cc(NC(=O)CCN2CCc3ccccc3C2)c1,-0.9,-1.2,0.3,-4.9,·,·
O=C1N(C2Cc3ccccc3C2)C[C@@H]2C[C@@H](c3ccc4nsnc4c3)N3CCC[C@@]123,9.4*,-5.0,0.6,-27.3,0.8,-2.5
O=C(CN1C(=O)CC(c2ccco2)Sc2ccccc21)Nc1ccc2c(c1)OCO2 (stereo unspecified),0.1,-0.2,0.0,-2.0,·,·
CC(Cc1nnc(-c2ccccc2)n1N)C(=O)O (stereo unspecified),9.8*,5.8,0.0,5.8,0.2,3.7
Clc1c(OCCCCN2CCOCC2)ccc2ccccc12,0.1,13.4,-0.1,-22.6,·,·
O=C(Nc1c[nH]c(=O)[nH]c1=O)c1ccc(N2C(=O)C3C4C=CC(C4)C3C2=O)cc1 (stereo unspecified),6.7*,14.8,0.2,3.5,-0.5,6.2
CC(Oc1ccc2ccccc2c1)C(=O)NNC(=O)COc1ccc(C#N)cc1 (stereo unspecified),-0.7,2.6,-0.1,22.7,·,·
COC(=O)c1ccc2c(=O)n(CCN3CCOCC3)c(SCC(=O)NCCc3ccc(OC)c(OC)c3)nc2c1,0.7,17.2,0.0,-0.3,·,·
CCC(=O)NC(c1cccs1)c1cc([N+](=O)[O-])c2cccnc2c1O (stereo unspecified),0.6,45.1,-0.8,1.7,·,·
COc1cccc(NC(=O)N2CCNCC2)c1,23.2*,2.5,-0.1,-6.6,-0.6,-14.0
Cc1[nH]c2ccccc2c1SCCNC(=O)c1ccc(N2C(=O)CCC2=O)cc1,6.2*,-2.0,-0.1,7.3,-1.4,2.5
CC12C=CC(C)(O1)C1C(=O)N(c3ccc(-c4ccccc4)cc3)C(=O)C12 (stereo unspecified),5.7*,-13.1,-0.1,-2.7,-1.0,-14.8
CC(C)NC(=O)NC(=O)COC(=O)/C=C/c1ccco1,1.6,22.7,0.0,5.9,·,·
CCN(CC(=O)NC(C)C)C(=O)Nc1ccccc1,0.2,-5.4,-0.2,2.2,·,·
COC(=O)C1=C(C)OC(N)=C(C#N)C1c1ccccc1C(F)(F)F (stereo unspecified),-1.2,-8.1,0.0,2.0,·,·
O=c1[nH]c2cccnc2[nH]c1=O,10.0*,19.5,0.1,6.5,0.5,-0.6
SMILES,GPR151 ag,MITF primary,FBW7 act,TEAD-YAP inh,GPR151 conf act,GPR119 counter
Cn1nc(-c2ccc(Cl)cc2)nc2c(=O)n(C)c(=O)nc1-2,-8.3,14.1,-0.2,-47.7,·,·
CC1(CCc2ccccc2)NC(=O)NC1=O (stereo unspecified),8.6*,18.7,0.1,3.7,0.8,11.8
Cc1ccc(C(=O)N/N=C/c2ccc3c(c2)OCO3)cc1,1.6,10.0,0.1,11.2,·,·
N#CC1=C(NC(=O)c2ccc([N+](=O)[O-])cc2)CCC1,5.6*,2.8,0.2,9.1,-0.5,6.4
Cc1cc(/C=C(/C#N)c2cccc(Cl)c2)c(C)n1C,5.6*,0.7,0.0,-10.8,-0.3,0.3
Cc1ccc(-c2nc3ccccc3s2)cc1NC(=O)c1cccc(I)c1,1.4,7.8,-0.1,2.2,·,·
CCOC(=O)CNC(=O)c1ccc(OC)c(Br)c1,5.6*,-10.8,-0.2,-5.8,-0.2,2.0
CCCCNCC(=O)NN(c1ccccc1)c1ccccc1,0.1,29.1,0.1,-7.3,·,·
CCCCn1c(CNC(=O)c2ccc(OC)cc2)nnc1SCC(=O)OCC,6.4*,14.4,-0.1,2.3,1.3,0.3
N#CC(C#N)=NNc1ccccc1C(=O)O,-0.4,5.8,0.1,10.5,·,·
COc1ccc(Cl)cc1S(=O)(=O)N1CCCC(C(=O)NCC(N)=O)C1 (stereo unspecified),7.4*,-1.7,-0.1,-5.9,0.6,5.5
COc1cc(CNc2ccccc2)cc(OC)c1OC,0.7,1.1,-0.2,-9.8,·,·
COC(=O)c1ccc(C2N(O)C3CCCCC3N2O)cc1 (stereo unspecified),1.1,3.1,0.1,-16.3,·,·
CC1(C(=O)O)C2C=CC3(CN(c4ccccc4)C(=O)C31)O2 (stereo unspecified),8.1*,-5.7,-0.1,-1.9,0.2,1.5
C/C(CC(=O)Nc1ccc2c(c1)OCCO2)=N\NC(=O)C(=O)Nc1ccc(C)cc1,7.0*,0.6,0.0,-4.7,0.3,4.8
CCc1c(C(=O)c2ccc(Cl)cc2)oc2ccc3c(C)cc(=O)oc3c12,-1.9,28.1,1.2,-6.3,·,·
COC(=O)CCS(=O)(=O)c1ccc(Oc2ccc(S(=O)(=O)CCC(=O)OC)cc2)cc1,5.7*,1.1,-0.1,14.1,0.8,-3.0
Cc1ccc(-n2cnc3cc(C(=O)NCCc4ccccc4)ccc32)c(C)c1,5.5*,-7.1,-0.1,5.7,0.3,-12.2
CCn1c(SCC(=O)Nc2ccc(F)cc2Cl)nc2c(-c3ccccc3)csc2c1=O,-0.1,11.6,0.0,11.4,·,·
C[C@@H](O)[C@@H]1NC(=O)[C@@H]2C[C@H](NC(=O)NC3CCCCC3)CN2C1=O,1.2,5.0,-0.1,-9.8,·,·
CCOC(=O)/C(C(N)=O)=C(\OC)C(=O)CC(=O)c1ccc(C)cc1,5.5*,5.2,0.1,5.6,1.2,7.1
COc1cc2nc(Nc3nccc4ccccc34)nc(NCCCN3CCCC3=O)c2cc1OC,5.6*,3.5,0.0,-3.9,-0.4,-1.3

# Bioassay records as filed in PubChem.
